According to PubChem BioAssay (NCATS):
Values joined by “and” are separate entries in the source; they are usually repeats but may differ in a detail not shown here. Identical values can stand only once. Inconclusive results are not listed. A structure can be active in one record and inactive in another. Active and inactive are the calls of the source. Unless noted, the call rests on the fitted dose curve.

Molecular target: Cytochrome P450 1A2 (Homo sapiens) (UniProt P05177)
Assay: p450-cyp1a2 (AID 410);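 on activity change, negative = inhibition: -100% = full effect of reference inhibitor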
Conditions: recombinant CYP1A2, luciferin-ME demethylation, luminescence; series mostly up to 57 µM; activity change, negative = inhibition: at the top concentration
Summary of the method: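 Read-out is luminescence from luciferin produced by CYP1A2 demethylation of Luciferin-ME (100uM, at Km). Detection reagent stopped the 60 min NADPH-dependent reaction; signals were normalized to 57 uM furafylline.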
Potency means the concentration at half of the fitted maximal effect.

Sequence of Cytochrome P450 1A2 (Homo sapiens) (P05177 whole entry, looked up): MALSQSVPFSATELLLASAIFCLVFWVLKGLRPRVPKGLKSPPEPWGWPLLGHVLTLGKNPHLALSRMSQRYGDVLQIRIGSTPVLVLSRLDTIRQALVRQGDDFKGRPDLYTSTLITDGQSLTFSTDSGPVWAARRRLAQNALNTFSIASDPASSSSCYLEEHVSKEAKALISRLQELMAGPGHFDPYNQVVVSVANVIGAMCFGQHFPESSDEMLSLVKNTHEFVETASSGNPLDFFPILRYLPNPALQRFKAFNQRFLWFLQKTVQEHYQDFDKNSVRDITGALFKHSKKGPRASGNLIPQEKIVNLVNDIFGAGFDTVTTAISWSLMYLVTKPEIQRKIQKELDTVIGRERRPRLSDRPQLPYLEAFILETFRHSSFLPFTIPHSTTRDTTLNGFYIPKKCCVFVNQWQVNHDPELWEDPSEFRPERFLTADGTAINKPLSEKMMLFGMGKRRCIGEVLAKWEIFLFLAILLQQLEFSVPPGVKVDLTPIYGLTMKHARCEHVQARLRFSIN

SMILES	Potency	activity change, negative = inhibition
NC(N)=NC(=O)c1nc(Cl)c(N)nc1N	12.6 µM (active) and 6.31 µM (active)	–
N=c1nc(N2CCCCC2)cc(N)n1O	inactive	–
NNCCc1ccccc1	3.16 µM (active) and 1 µM (active)	–
Clc1cccc(Cl)c1NC1=NCCN1	inactive	–
Nc1ccc(S(=O)(=O)Nc2ccnn2-c2ccccc2)cc1	inactive	–
CC(=O)Oc1ccccc1C(=O)O	–	-5.2% (inactive)
O=c1n(CCCN2CCN(c3cccc(Cl)c3)CC2)nc2ccccn12	inactive	–
Cc1ccc2c(c1)C(=O)[C@@]1(O)CCN(c3ccccc3)C1=N2	3.98 µM (active)	–
CCCC(CCC)C(=O)O	–	-4.8% (inactive)
N[C@@H]1CONC1=O	inactive	–
Cc1cc2c(C(C)C)c(O)c(O)c(C=O)c2c(O)c1-c1c(C)cc2c(C(C)C)c(O)c(O)c(C=O)c2c1O	15.8 µM (active)	–
Cc1oncc1C(=O)Nc1ccc(C(F)(F)F)cc1	631 nM (active) and 63.1 nM (active)	–
O=c1[nH]cnc2[nH]ncc12	–	-0.2% (inactive)
O=C1CCc2cc(OCCCCc3nnnn3C3CCCCC3)ccc2N1	–	-5.3% (inactive)
Nc1nc2c(ncn2COCCO)c(=O)[nH]1	inactive	–
CC(C)(Sc1ccc(CCN(CCCCC2CCCCC2)C(=O)NC2CCCCC2)cc1)C(=O)O	–	-3.6% (inactive)
CCOC(=O)C1=C[C@@]2(CC)CCCN3CCc4c(n1c1ccccc41)[C@H]32	inactive and 39.8 µM (active)	–
CCN(c1ccccc1)c1cc(NC)[n+](C)c(C)n1	31.6 µM (active)	–
Cc1ccc(N(CC2=NCCN2)c2cccc(O)c2)cc1	inactive	–
NC(=O)c1cnccn1	–	1.6% (inactive)
CC(C)C[C@H](NC(=O)[C@@H](O)[C@H](N)Cc1ccccc1)C(=O)O	–	-28% (inactive)
C1COC(NC(C2CC2)C2CC2)=N1	inactive	–

Test system: not listed separately
Assay: Cell Viability - BJ (AID 421);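 further: cells exposed to compound for 40 hours at 37 °C before readout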
Conditions: BJ fibroblast viability, qHTS
Summary of the method: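 Quantitative HTS: ATP depletion in BJ cells after 40 hr compound exposure in complete culture medium, detected with CellTiter-Glo; AC50 from standard Hill fits.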

SMILES	Potency
NC(N)=NC(=O)c1nc(Cl)c(N)nc1N	> 92 µM (inactive)
CC(=O)Oc1ccccc1C(=O)O	> 92 µM (inactive)
Cn1cnc([N+](=O)[O-])c1Sc1ncnc2nc[nH]c12	> 92 µM (inactive)
NS(=O)(=O)c1cc2c(cc1Cl)NC=NS2(=O)=O	> 92 µM (inactive)
CCCC(CCC)C(=O)O	> 92 µM (inactive)
O=c1[nH]cnc2[nH]ncc12	> 92 µM (inactive)
NC(=O)c1cnccn1	> 92 µM (inactive)

Test system: not listed separately
Assay: Cell Viability - Jurkat (AID 426;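 active means dose-dependent loss of cell ATP signal giving a full or clear fitted curve, ranked by lower potency value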;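 further: cells exposed to compound for 40 hours at 37 °C before ATP read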)
Conditions: qHTS
Summary of the method: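 Cytotoxicity was scored as loss of cellular ATP, measured by luciferase-based luminescence, in Jurkat clone E6-1 cells after 40 h compound treatment; tamoxifen and doxorubicin served as positive controls.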

SMILES	Potency
NC(N)=NC(=O)c1nc(Cl)c(N)nc1N	> 92 µM (inactive)
CC(=O)Oc1ccccc1C(=O)O	> 92 µM (inactive)
Cn1cnc([N+](=O)[O-])c1Sc1ncnc2nc[nH]c12	0.384 µM (active)
NS(=O)(=O)c1cc2c(cc1Cl)NC=NS2(=O)=O	> 92 µM (inactive)
CCCC(CCC)C(=O)O	> 92 µM (inactive)
O=c1[nH]cnc2[nH]ncc12	> 92 µM (inactive)
NC(=O)c1cnccn1	> 92 µM (inactive)

Test system: not listed separately
Assay: Cell Viability - Hek293 (AID 427;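 active means compounds whose dose-response curve shows a full or clear partial loss of cell viability, called from curve shape rather than a numeric limit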;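 further: cells exposed to compound for 40 hours at 37 °C before reading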)
Conditions: qHTS
Summary of the method: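 AC50 values derive from Hill-modelled concentration-response of ATP-based luminescence, normalized between DMSO-only and 100 uM tamoxifen controls. Cells were exposed in complete culture medium for 40 hr at 37 °C before detection.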

SMILES	Potency
NC(N)=NC(=O)c1nc(Cl)c(N)nc1N	> 92 µM (inactive)
CC(=O)Oc1ccccc1C(=O)O	> 92 µM (inactive)
Cn1cnc([N+](=O)[O-])c1Sc1ncnc2nc[nH]c12	2.04 µM (active)
NS(=O)(=O)c1cc2c(cc1Cl)NC=NS2(=O)=O	> 92 µM (inactive)
CCCC(CCC)C(=O)O	> 92 µM (inactive)
O=c1[nH]cnc2[nH]ncc12	> 92 µM (inactive)
NC(=O)c1cnccn1	> 92 µM (inactive)

Test system: not listed separately
Assay: Cell Viability - HepG2 (AID 433);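 further: cells exposed to compound for 40 hours; potency for ATP loss meaning cytotoxicity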
Conditions: qHTS
Summary of the method: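 In this qHTS format, a 40 h, 37 °C compound incubation of HepG2 cells in complete medium precedes a 20 min CellTiter-Glo step at room temperature. Tamoxifen and doxorubicin serve as positive controls; Hill-equation fits yield AC50.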

SMILES	Potency
NC(N)=NC(=O)c1nc(Cl)c(N)nc1N	> 92 µM (inactive)
CC(=O)Oc1ccccc1C(=O)O	> 92 µM (inactive)
NS(=O)(=O)c1cc2c(cc1Cl)NC=NS2(=O)=O	> 92 µM (inactive)
CCCC(CCC)C(=O)O	> 92 µM (inactive)
O=c1[nH]cnc2[nH]ncc12	> 92 µM (inactive)
NC(=O)c1cnccn1	> 92 µM (inactive)

Test system: not listed separately
Assay: Cell Viability - MRC5 (AID 434);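 further: cells exposed to compound for 40 hours at 37 °C; potency reflects cytotoxicity seen as loss of intracellular ATP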
Conditions: MRC5 lung fibroblast viability, qHTS
Summary of the method: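 AC50 values come from Hill-equation fits of intracellular ATP loss, measured by CellTiter-Glo luminescence. Normal lung fibroblasts (MRC5) had 40 hr compound treatment at 37 C, normalized between DMSO and 100 uM tamoxifen.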

SMILES	Potency
NC(N)=NC(=O)c1nc(Cl)c(N)nc1N	> 92 µM (inactive)
CC(=O)Oc1ccccc1C(=O)O	> 92 µM (inactive)
Cn1cnc([N+](=O)[O-])c1Sc1ncnc2nc[nH]c12	> 92 µM (inactive)
NS(=O)(=O)c1cc2c(cc1Cl)NC=NS2(=O)=O	> 92 µM (inactive)
CCCC(CCC)C(=O)O	> 92 µM (inactive)
O=c1[nH]cnc2[nH]ncc12	> 92 µM (inactive)
NC(=O)c1cnccn1	> 92 µM (inactive)

Test system: not listed separately
Assay: Cell Viability - SK-N-SH (AID 435);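 further: compound exposure lasted 40 h at 37 °C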
Conditions: SK-N-SH neuroblastoma cell viability qHTS
Summary of the method: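 Human neuroblastoma line, 40 h exposure at 37 °C, ATP quantified via luciferase luminescence; DMSO and 100 uM tamoxifen define 0 and 100% inhibition for AC50 fitting.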

SMILES	Potency
NC(N)=NC(=O)c1nc(Cl)c(N)nc1N	> 92 µM (inactive)
CC(=O)Oc1ccccc1C(=O)O	> 92 µM (inactive)
Cn1cnc([N+](=O)[O-])c1Sc1ncnc2nc[nH]c12	0.529 µM (active)
NS(=O)(=O)c1cc2c(cc1Cl)NC=NS2(=O)=O	> 92 µM (inactive)
CCCC(CCC)C(=O)O	> 92 µM (inactive)
O=c1[nH]cnc2[nH]ncc12	> 92 µM (inactive)
NC(=O)c1cnccn1	> 92 µM (inactive)
